In PubChem BioAssay (NCATS):
Results filed as inconclusive are left out. Values without a mark were called inactive. Calls of active or inactive are those of the source. Calls come from the whole dose curve; as a rule, active = well fitted inhibition curve with a large enough effect; inconclusive = small, poorly fitted or top-dose-only effect; inactive = flat fitted curve, though single readings scatter.

How the values were obtained:
Assay in all cases: Cytotoxic Profiling of Annotated Libraries Using Quantitative High-Throughput Screening (AID 1296008); note: nearly all actives have a fitted effect of over 60% in size
Conditions in all cases: Five cell lines viability, CellTiter-Glo ATP luminescence, 48-72 h; max response: active compounds read low
HaCat = system: HaCat
In short: (§1)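 Compounds were pin-transferred onto cells and incubated 48 or 72 hr at 37 degree Celsius, 95% humidity. CellTiter-Glo was added, plates sat 10 min at room temperature, then ATP-coupled luminescence was imaged as the viability read-out.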

KB-3-1 = system: KB-3-1
In short: as §1

NIH3T3 = system: NIH3T3
In short: as §1
% is set by controls: 0 for no effect and ±100 for the full control effect; potency is the fitted concentration of half-maximal effect.

**Q.** For `CC(Oc1ccc2[nH]nc(/C=C/c3cnn(CCO)c3)c2c1)c1c(Cl)cncc1Cl` (stereo not given), which Potency (HaCat) is on record?
**A.** The Potency was 2.06 µM (active).

**Q.** What about the Potency (KB-3-1) of the same compound?
**A.** The Potency was 0.291 µM (active).

**Q.** What about the Potency (NIH3T3) of the same compound?
**A.** The Potency was 0.517 µM (active).

**Q.** For `C=C1C(=O)OC2C1C(O)CC1(C)C(O)CCC(C=O)C21` (stereo not given), which max response (HaCat) is on record?
**A.** Its max response is -11.8%.

**Q.** And the outcome (KB-3-1)?
**A.** Its outcome is “inactive”.

**Q.** What about the max response (NIH3T3) of the same compound?
**A.** Its max response is -0.523%.

**Q.** With `CC(C)[N+]1(C)C2CCC1CC(OC(=O)C(CO)c1ccccc1)C2` (stereo not given) as the compound, how does the max response (HaCat) read?
**A.** The max response was -18.4%.

**Q.** And the max response (KB-3-1)?
**A.** Its max response is -2.64%.

**Q.** And the max response (NIH3T3)?
**A.** Its max response is -9.66%.

**Q.** `CC1=C2C3OC(=O)C(C)C3(O)CCC2(C)CCC1O` (stereo not given) was tested. Which max response (HaCat) did it give?
**A.** The max response was -12.8%.

**Q.** What about the max response (KB-3-1) of the same compound?
**A.** Its max response is 5.71%.

**Q.** And the max response (NIH3T3)?
**A.** The max response was -16.2%.

**Q.** Which results are given for `COc1c2c(c(C)c3c1C(=O)OC3)O[C@@]1(C)CC(O)C(C(C)(C)O)[C@](C)(CCC(=O)O)[C@H]1C2` (stereo not given in full)?
**A.** max response (HaCat): 2%; outcome (KB-3-1): inactive; max response (NIH3T3): -2.21%

**Q.** How did the max response (HaCat) turn out when `CCOC(=O)C(CCc1ccccc1)NC(C)C(=O)N1C(=O)N(C)CC1C(=O)O` (stereo not given) was run?
**A.** The max response was -19.4%.

**Q.** And the outcome (KB-3-1)?
**A.** Its outcome is “inactive”.

**Q.** What about the max response (NIH3T3) of the same compound?
**A.** The max response was 1.45%.

**Q.** Which max response (HaCat) does the source give for `Cc1c(C(=O)N2CCOc3ccc(-c4ccc(N)nc4)cc3C2)ccc(S(C)(=O)=O)c1F` here?
**A.** The max response was 2.5%.

**Q.** And the Potency (KB-3-1)?
**A.** Its Potency is 7.31 µM (active).

**Q.** What about the Potency (NIH3T3) of the same compound?
**A.** The Potency was 11.6 µM (active).

**Q.** With `CCC1C(=O)OC23C=C[C@@H]4C(C(=O)O)=CO[C@H](O[C@@H]12)[C@@H]43` (stereo not given in full) as the compound, how does the max response (HaCat) read?
**A.** Its max response is 2.84%.

**Q.** What about the max response (KB-3-1) of the same compound?
**A.** The max response was -1.99%.

**Q.** What about the max response (NIH3T3) of the same compound?
**A.** Its max response is 0.895%.

**Q.** What does the source list for `CC1CC(C(O)C(C)(C)O)OC2CC3(C)C4(C)CCC5C(C)(C)C(=O)CCC5(C)C4CCC3(O)C12O` (stereo not given)?
**A.** max response (HaCat): 3.58%; outcome (KB-3-1): inactive; max response (NIH3T3): 2.04%

**Q.** `CC1(C)C2CC=C(COC3OC(COC4OCC(O)(CO)C4O)C(O)C(O)C3O)C1C2` (stereo not given) was tested. Which max response (HaCat) did it give?
**A.** The max response was 3.64%.

**Q.** And the max response (KB-3-1)?
**A.** Its max response is 4.52%.

**Q.** What about the max response (NIH3T3) of the same compound?
**A.** Its max response is 3.88%.

**Q.** What does the source list for `CC(C)=CCC(O)/C(C)=C/CO[C@@H]1O[C@H](CO)[C@@H](O)[C@H](O)[C@H]1O` (stereo not given in full)?
**A.** max response (HaCat): -6.63%; outcome (KB-3-1): inactive; max response (NIH3T3): 0.203%

**Q.** With `C[C@@H]1O[C@@H](O[C@@H]2[C@@H](O[C@@H]3O[C@@H](C)[C@H](O[C@@H]4OC[C@H](O)[C@H](O[C@@H]5OC[C@@H](O)[C@H](O)[C@H]5O)[C@H]4O)[C@@H](O[C@@H]4OC[C@](O)(CO)[C@H]4O)[C@H]3O)[C@H](OC(=O)[C@]34CCC(C)(C)C[C@H]3C3=CCC5[C@@]6(C)C[C@H](O)[C@H](O[C@@H]7O[C@H](CO[C@@H]8OC[C@H](O)[C@H](O)[C@H]8O)[C@@H](O)[C@H](O)[C@H]7O)C(C)(C)C6CC[C@@]5(C)[C@]3(C)C[C@H]4O)OC[C@H]2O)[C@H](O)[C@H](O)[C@H]1O` (stereo not given in full) as the compound, how does the max response (HaCat) read?
**A.** Its max response is 0.757%.

**Q.** What about the max response (KB-3-1) of the same compound?
**A.** Its max response is 9.59%.

**Q.** And the max response (NIH3T3)?
**A.** The max response was 0.953%.

**Q.** Which max response (HaCat) does the source give for `C[C@@H]1O[C@@H](O[C@H]2[C@@H](OC(=O)[C@]34CCC(C)(C)CC3C3=CCC5[C@@]6(C)C[C@H](O)[C@H](O[C@@H]7O[C@H](C(=O)O)[C@@H](O)[C@H](O)[C@H]7O)[C@@](C)(C(=O)O)C6CC[C@@]5(C)[C@]3(C)CC4)OC[C@H](O)[C@@H]2O)[C@H](O)[C@H](O)[C@H]1O[C@@H]1OC[C@@H](O)[C@H](O)[C@H]1O` (stereo not given in full) here?
**A.** The max response was -1.2%.

**Q.** And the outcome (KB-3-1)?
**A.** The outcome was “inactive”.

**Q.** What about the max response (NIH3T3) of the same compound?
**A.** Its max response is -0.698%.

**Q.** `C=C1C[C@]23C[C@H]1CC[C@H]2C1=C[C@H]2OC(=O)[C@@](C)([C@H]1[C@@H]3C(=O)O)[C@H]2O` was tested. Which max response (HaCat) did it give?
**A.** The max response was 1.41%.

**Q.** And the outcome (KB-3-1)?
**A.** The outcome was “inactive”.

**Q.** What about the max response (NIH3T3) of the same compound?
**A.** The max response was 3.03%.

**Q.** What does the source list for `Cc1ccc(F)cc1C(=O)Nc1ccc(C(=O)N2Cc3cccn3Cc3ccccc32)c(Cl)c1`?
**A.** max response (HaCat): -26.5%; max response (KB-3-1): -16%; max response (NIH3T3): -21.1%

**Q.** What does the source list for `CC1COC2(OC3CC4C5CC(O[C@@H]6O[C@H](C)[C@@H](O[C@@H]7O[C@@H](C)[C@H](O)[C@@H](O)[C@H]7O)[C@H](O)[C@H]6O)C6CC(O)CCC6(C)C5CCC4(C)C3C2C)C(O)C1` (stereo not given in full)?
**A.** max response (HaCat): -23.5%; max response (KB-3-1): 7.16%; max response (NIH3T3): 4.8%

**Q.** Which max response (HaCat) does the source give for `C=CC(C)(CC/C=C(\C)C(=O)OC)OC1OC(COC(=O)CC(C)(O)CC(=O)O)C(OC2OC(CO)C(O)C(O)C2O)C(O)C1O` (stereo not given) here?
**A.** Its max response is -0.66%.

**Q.** And the outcome (KB-3-1)?
**A.** Its outcome is “inactive”.

**Q.** And the max response (NIH3T3)?
**A.** The max response was 2.15%.

**Q.** What does the source list for `C=CC1(C)C=C2C(=O)OC(=O)C3=C(CCCC3(C)C)C2(O)CC1` (stereo not given)?
**A.** max response (HaCat): 1.65%; max response (KB-3-1): 7.97%; max response (NIH3T3): 0.193%

**Q.** `C[C@@H]1O[C@@H](O[C@@H]2[C@@H](O)[C@H](O[C@H]3CC[C@@]4(C)C(CC[C@]5(C)C4CC=C4[C@@H]6CC(C)(C)CC[C@]6(C(=O)O[C@@H]6O[C@H](CO)[C@@H](O)[C@H](O)[C@H]6O)CC[C@]45C)C3(C)C)O[C@H](C(=O)O)[C@H]2O)[C@H](O)[C@H](O)[C@H]1O` (stereo not given in full) was tested. Which outcome (HaCat) did it give?
**A.** The outcome was “inactive”.

**Q.** What about the max response (KB-3-1) of the same compound?
**A.** The max response was 4.23%.

**Q.** And the max response (NIH3T3)?
**A.** Its max response is 4.82%.

**Q.** Which results are given for `C=CC/C=C\C/C=C\CCCCCCCc1cccc(O)c1C(=O)O`?
**A.** max response (HaCat): 3.56%; max response (KB-3-1): 4.36%; max response (NIH3T3): -1.27%
